Experimental data reported in PubChem BioAssay (NCI).
This is part of a sample that, as a whole, favours compounds with a hit. Of some 79,000 tested, about 15% had one in any assay. A number with no mark means an inactive call. Calls of active or inactive are those of the source. Rule as the data show it: active = growth inhibition above about 70%; inactive = the rest.

Assays:
[1] = NCI Yeast Anticancer Drug Screen. Data for the rad50 strain (AID 155);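 also: 0% = growth of vehicle-only cultures of the same strain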; settings: S. cerevisiae rad50 strain growth inhibition, stronger effect = higher value
Procedure, shortened: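 Yeast carrying a defined DNA repair defect were exposed to test compounds, and growth was compared with vehicle-treated controls to give percent inhibition.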

[2] = NCI Yeast Anticancer Drug Screen. Data for the mec2-1 strain (AID 157); settings: S. cerevisiae mec2-1 strain, stronger effect = higher value
Procedure, shortened: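 Each compound was tested on mec2-1 yeast, a strain altered in DNA damage repair or cell cycle control. Growth inhibition is reported relative to vehicle.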

[3] = NCI Yeast Anticancer Drug Screen. Data for the sgs1 mgt1 strain (AID 161);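 also: 0% = growth of cultures given vehicle only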; settings: S. cerevisiae sgs1 mgt1 strain, stronger effect = higher value
Procedure, shortened: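 Mutant yeast exposed to compound; growth scored against vehicle-only wells.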

[4] = NCI Yeast Anticancer Drug Screen. Data for the cln2 rad14 strain (AID 165);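 also: 0% = growth equal to vehicle treated cultures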; settings: S. cerevisiae cln2 rad14 strain, stronger effect = higher value
Procedure, shortened: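 Test compounds were added to cln2 rad14 yeast cultures; inhibition of growth was then determined by comparison with vehicle treatment.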

[5] = NCI Yeast Anticancer Drug Screen. Data for the bub3 strain (AID 167); settings: S. cerevisiae bub3 mutant strain, stronger effect = higher value
Procedure, shortened: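 Compounds were applied to a genetically altered yeast strain carrying a cell-cycle control defect. Growth inhibition was scored against vehicle-treated controls.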

[6] = NCI Yeast Anticancer Drug Screen. Data for the mlh1 rad18 strain (AID 175); settings: S. cerevisiae mlh1 rad18 strain growth inhibition, stronger effect = higher value
Procedure, shortened: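 Inhibition values reflect reduced growth of mutant yeast versus vehicle-treated controls following compound exposure; the mutations affect DNA damage repair.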

[7] = at 5.0 µM (retest, dose inferred, filed as 0.5)
[8] = at 50.0 µM (retest, dose inferred, filed as 5.0)

Compound	growth inhibition [1, 7] [%]	growth inhibition [1, 8]	growth inhibition ([1]; at 50.0 µM)	growth inhibition [2, 7] [%]	growth inhibition [2, 8]	growth inhibition ([2]; at 50.0 µM)	growth inhibition [3, 7] [%]	growth inhibition [3, 8]	growth inhibition ([3]; at 50.0 µM)	growth inhibition [4, 7] [%]	growth inhibition [4, 8]	growth inhibition ([4]; at 50.0 µM)	growth inhibition [5, 7] [%]	growth inhibition [5, 8]	growth inhibition ([5]; at 50.0 µM)	growth inhibition [6, 7] [%]	growth inhibition [6, 8]	growth inhibition ([6]; at 50.0 µM)
Cc1ccc(C2COc3cc(O)c(O)cc3C2)cc1 (stereo not given)	29	99% (active)	99.5% (active)	33	99% (active)	99.6% (active)	32	99% (active)	99.5% (active)	11	99% (active)	96.2% (active)	32	99% (active)	99.6% (active)	51	99% (active)	99.4% (active)
CC1=CC(=N/O)/C=CC/1=C(\C#N)c1ccccc1	-14	99% (active)	99.2% (active)	-11	99% (active)	99.4% (active)	-6	99% (active)	99.4% (active)	-47	99% (active)	99.3% (active)	-17	99% (active)	99.4% (active)	-20	100% (active)	98.7% (active)
COC(=O)CCCCCCCCCCC(=O)O	-3	-4%	2.45%	-1	-2%	-11.6%	-2	4%	-9.55%	-9	-4%	-4.75%	-4	-9%	38.6%	-2	2%	-6.6%
Brc1cccc[n+]1Cc1cc2ccccc2c2ccccc12	0	91% (active)	97.2% (active)	32	74% (active)	97.5% (active)	0	88% (active)	98.6% (active)	-5	70% (active)	94.5% (active)	-12	91% (active)	97.5% (active)	1	88% (active)	97.9% (active)
C[Si](C)(C)CN1C(=O)c2ccccc2C1(O)c1ccccc1 (stereo not given)	-2	69%	69.8%	-1	66%	35.8%	-4	74% (active)	47.5%	-1	29%	42.5%	-3	33%	4.2%	-1	69%	71.2% (active)
C1=CN2C(c3ccccc3)=NN(c3ccccc3)[C@@H]2c2ccccc21	-4	70% (active)	60.6%	-6	53%	42%	-3	50%	56.3%	0	22%	27.8%	1	79% (active)	59.5%	2	72% (active)	54.8%
CCCCCCCCCCCCCCC(O)C(=O)O (stereo not given)	-6	-27%	68.7%	-2	-31%	88.1% (active)	-7	-33%	33%	-1	-42%	11.4%	-1	-28%	96.4% (active)	-2	-27%	73.5% (active)
Cc1ccc(C)c(NC(=O)/C(=N\NC(N)=S)C(C#N)c2ccccc2)c1 (stereo not given)	5	13%	-14.3%	6	6%	12.8%	2	12%	15.6%	-1	-4%	28%	10	2%	5.75%	1	6%	69.2%
CCOC(=O)c1cnc2ccc(C3CCCCC3)cc2c1Nc1ccc2c(c1)OCO2	-15	91% (active)	11.1%	-4	95% (active)	-8.35%	-23	96% (active)	5.15%	-9	92% (active)	-12.8%	3	93% (active)	-7.25%	-3	93% (active)	25.4%
COc1cccc(C2c3cc4c(cc3OC(N3CCOCC3)C2C)OCO4)c1 (stereo not given)	25	16%	-11.8%	14	6%	-9.25%	9	7%	3.2%	11	6%	8.45%	26	13%	0.2%	20	13%	-3.05%
